For some assays here: Results with a measured potency or affinity are listed apart. Calls of active or inactive are those of the source. Unless noted, how the calls were made is not given here.
Assays:
[1] = antimalarial activity against Dd2 strain (AID 2302;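 active means growth inhibition above 50% at the single 2 µM test dose, taken to imply half-maximal potency below 2 µM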;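 further: 0% = DMSO untreated growth and 100% = chloroquine plus artemisinin killed control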); conditions: P. falciparum Dd2 in RBCs, LDH growth readout, 72 h; at 2 µM; stronger effect = higher value
[2] = human hepatoma cell viability loss – ATP luminescence, cytotoxicity control for P. falciparum antimalarial project, primary screen (AID 2303;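 active means inhibition above 50%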;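 further: 0% = DMSO wells and 100% = digitonin-killed cells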); conditions: HepG2 viability, 24-48 h, at 10 µM, stronger effect = higher value
[3] = target: L-lactate dehydrogenase (Plasmodium falciparum (isolate CDC / Honduras)) (UniProt Q27743); experiment: PfLDH activity inhibition – cell lysate, 3D7 strain, counter-screen for P. falciparum growth inhibition project (AID 2304);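 further: 0% = vehicle and 100% = reference inhibitor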; conditions: P. falciparum 3D7 crude extract, LDH APAD/NBT absorbance; at 2 µM; stronger effect = higher value
L-lactate dehydrogenase (Plasmodium falciparum (isolate CDC / Honduras)), sequence (Q27743 whole entry, looked up): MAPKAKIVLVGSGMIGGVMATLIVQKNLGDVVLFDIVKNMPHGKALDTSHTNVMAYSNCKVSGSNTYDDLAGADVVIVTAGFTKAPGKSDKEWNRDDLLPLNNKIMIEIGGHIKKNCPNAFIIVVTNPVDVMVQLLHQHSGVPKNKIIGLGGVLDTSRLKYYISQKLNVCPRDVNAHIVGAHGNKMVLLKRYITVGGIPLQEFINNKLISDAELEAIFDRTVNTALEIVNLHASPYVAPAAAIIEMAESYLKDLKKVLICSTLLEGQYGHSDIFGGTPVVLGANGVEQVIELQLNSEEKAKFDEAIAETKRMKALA

[4] = inhibition of 3D7 malaria parasite growth – strain 3D7 (AID 2306);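 further: 0% = DMSO wells and 100% = chloroquine plus artemisinin control wells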; conditions: P. falciparum 3D7 erythrocytic growth, LDH absorbance, 72 h; at 2 µM; stronger effect = higher value
[5] = target: Calcium-dependent protein kinase 1 (Plasmodium falciparum (isolate 3D7)) (UniProt P62344); experiment: PfCDPK1 kinase inhibitors, biochemical, TCAMS library (AID 1159585; cut-off not given, nearly all actives have IC50 up to about 0.98 µM;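 further: inhibitors leave more ATP so luminescence rises with inhibition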); conditions: recombinant PfCDPK1, Kinase-Glo ATP depletion luminescence
Calcium-dependent protein kinase 1 (Plasmodium falciparum (isolate 3D7)), sequence (P62344 whole entry, looked up): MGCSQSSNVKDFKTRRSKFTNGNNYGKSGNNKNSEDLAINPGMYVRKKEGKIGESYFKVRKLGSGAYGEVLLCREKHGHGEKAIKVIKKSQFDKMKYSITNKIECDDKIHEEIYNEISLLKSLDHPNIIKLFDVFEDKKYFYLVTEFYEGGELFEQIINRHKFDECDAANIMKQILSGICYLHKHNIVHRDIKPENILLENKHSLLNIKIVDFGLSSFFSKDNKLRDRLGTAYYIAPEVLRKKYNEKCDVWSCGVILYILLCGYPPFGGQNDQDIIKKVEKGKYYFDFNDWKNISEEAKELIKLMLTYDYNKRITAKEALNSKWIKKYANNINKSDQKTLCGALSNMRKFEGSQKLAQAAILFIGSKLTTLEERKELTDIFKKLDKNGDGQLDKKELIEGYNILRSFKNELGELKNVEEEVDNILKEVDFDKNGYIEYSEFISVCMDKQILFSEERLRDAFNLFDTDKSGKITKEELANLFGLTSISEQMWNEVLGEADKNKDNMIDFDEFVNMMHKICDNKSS

[6] = target: Plasmodium falciparum protein kinase 6 (PK6, PF3D7_1337100) (UniProt Q8IDW1); experiment: PfPK6 kinase inhibitors, biochemical, TCAMS library (AID 1159586); conditions: recombinant PfPK6, Kinase-Glo ATP depletion luminescence
Plasmodium falciparum protein kinase 6 (PK6, PF3D7_1337100), sequence (Q8IDW1 1-305): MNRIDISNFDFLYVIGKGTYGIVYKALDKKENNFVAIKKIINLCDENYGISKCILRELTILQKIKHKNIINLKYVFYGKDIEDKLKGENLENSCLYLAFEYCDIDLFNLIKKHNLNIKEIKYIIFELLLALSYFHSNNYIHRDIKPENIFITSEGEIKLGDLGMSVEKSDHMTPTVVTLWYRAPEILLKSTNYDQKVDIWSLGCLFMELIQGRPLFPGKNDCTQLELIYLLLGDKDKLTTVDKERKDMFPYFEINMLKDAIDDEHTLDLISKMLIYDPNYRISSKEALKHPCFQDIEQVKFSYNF

[7] = target: Protein kinase 7 (PK7), Plasmodium falciparum 3D7 (PF3D7_0213400) (UniProt Q7YTF7); experiment: inhibition of Plasmodium PK7 catalytic activity – biochemical, TCAMS antimalarial set, Kinase-Glo luminescence (AID 1159587); conditions: recombinant PfPK7, Kinase-Glo ATP depletion luminescence
Protein kinase 7 (PK7), Plasmodium falciparum 3D7 (PF3D7_0213400), sequence (Q7YTF7 1-343): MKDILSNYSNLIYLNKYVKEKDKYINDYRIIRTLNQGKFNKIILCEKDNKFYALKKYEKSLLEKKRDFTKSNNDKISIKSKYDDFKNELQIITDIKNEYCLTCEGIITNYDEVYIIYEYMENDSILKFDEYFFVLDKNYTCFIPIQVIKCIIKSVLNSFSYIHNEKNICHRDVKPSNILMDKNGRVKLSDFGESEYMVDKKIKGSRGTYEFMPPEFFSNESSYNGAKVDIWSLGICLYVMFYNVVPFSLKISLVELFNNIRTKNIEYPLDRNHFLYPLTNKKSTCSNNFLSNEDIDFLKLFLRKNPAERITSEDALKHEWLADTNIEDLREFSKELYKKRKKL

[8] = target: Calcium-dependent protein kinase 4 (Plasmodium falciparum (isolate 3D7)) (UniProt Q8IBS5); experiment: PfCDPK4 kinase inhibitors, biochemical, TCAMS library (AID 1159588; cut-off not given, nearly all actives have IC50 up to about 0.91 µM); conditions: recombinant PfCDPK4, Kinase-Glo ATP depletion luminescence
Calcium-dependent protein kinase 4 (Plasmodium falciparum (isolate 3D7)), sequence (Q8IBS5 whole entry, looked up): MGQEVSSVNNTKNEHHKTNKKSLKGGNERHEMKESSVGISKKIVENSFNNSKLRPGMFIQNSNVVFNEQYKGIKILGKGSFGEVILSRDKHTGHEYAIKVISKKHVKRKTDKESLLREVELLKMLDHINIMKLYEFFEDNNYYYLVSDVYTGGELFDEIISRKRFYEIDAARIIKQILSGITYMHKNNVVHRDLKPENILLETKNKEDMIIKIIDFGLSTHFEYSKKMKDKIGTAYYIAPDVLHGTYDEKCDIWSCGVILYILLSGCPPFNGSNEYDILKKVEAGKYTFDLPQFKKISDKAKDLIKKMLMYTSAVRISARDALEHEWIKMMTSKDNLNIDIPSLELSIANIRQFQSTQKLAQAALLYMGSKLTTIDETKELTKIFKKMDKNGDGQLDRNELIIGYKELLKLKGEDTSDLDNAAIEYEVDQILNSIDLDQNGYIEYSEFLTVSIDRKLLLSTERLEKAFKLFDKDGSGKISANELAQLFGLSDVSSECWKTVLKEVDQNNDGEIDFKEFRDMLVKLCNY

O=C(Nc1ccc2c(c1)CCC2)c1cccc(N2CCN(c3ccncc3)CC2)c1
active: growth inhibition [4] 92%
inactive: growth inhibition [1] 22% | inhibition [2] 35% | inhibition [3] -2% | outcome [5] | outcome [6] | outcome [7] | outcome [8]

COc1cc2nc(Nc3ccc(Oc4ccccc4)cc3)nc(Nc3ccc(Oc4ccccc4)cc3)c2cc1OC
active: growth inhibition [4] 95%
inactive: growth inhibition [1] 45% | inhibition [2] 5% | inhibition [3] 6% | outcome [5] | outcome [6] | outcome [7] | outcome [8]

Cc1cc(C)c(NC(=O)NC2CCN(CCCCCNC(=O)/C=C/c3ccc(Cl)c(Cl)c3)C2)c(C)c1 (stereo not given)
active: growth inhibition [4] 99%
inactive: growth inhibition [1] 48% | inhibition [2] 23% | inhibition [3] 1% | outcome [5] | outcome [6] | outcome [7] | outcome [8]

NC(=O)c1ccc(NCC(=O)Nc2cccc(-c3cccc(-c4nc5ccc(C(F)(F)F)cc5[nH]4)c3)c2)cc1
inactive: growth inhibition [1] 41% | inhibition [2] 32% | inhibition [3] 1% | outcome [5] | outcome [6] | outcome [7] | outcome [8]
active: growth inhibition [4] 99%

CN(Cc1cccc(F)c1)C1CCN(c2cc(NC(=O)c3ccc(F)cc3)ccn2)CC1
inactive: growth inhibition [1] 36% | inhibition [2] -3% | inhibition [3] 3% | outcome [5] | outcome [6] | outcome [7] | outcome [8]
active: growth inhibition [4] 95%

CCCNC[C@@H](O)[C@H](Cc1ccccc1)NC(=O)c1cc2c3c(c1)c(CC)cn3CCS(=O)(=O)N2C
active: growth inhibition [1] 98% | growth inhibition [4] 97%
inactive: inhibition [2] -4% | inhibition [3] 2% | outcome [5] | outcome [6] | outcome [7] | outcome [8]

N=C(N)c1cccc(-c2cc(-c3cccc(C(=N)N)c3)on2)c1
active: growth inhibition [1] 78% | growth inhibition [4] 96%
inactive: inhibition [2] 8% | inhibition [3] 3% | outcome [5] | outcome [6] | outcome [7] | outcome [8]

COc1cc(Nc2nccn3c(-c4ccsc4)cnc23)cc(OC)c1OC
active: growth inhibition [1] 78% | growth inhibition [4] 93%
inactive: inhibition [2] 26% | inhibition [3] 3% | outcome [5] | outcome [6] | outcome [7] | outcome [8]

O=C(O)c1cc(C(F)(F)F)co1
inactive: growth inhibition [1] 19% | inhibition [2] -4% | inhibition [3] 1% | outcome [5] | outcome [6] | outcome [7] | outcome [8]
active: growth inhibition [4] 96%

CCNc1cc(C(=O)N[C@@H](Cc2ccccc2)[C@H](O)CNC(C)(C)Cc2cccc(OC)c2)cc(N2CCCC2=O)c1
inactive: inhibition [2] 7% | inhibition [3] -8% | outcome [5] | outcome [6] | outcome [7] | outcome [8]
active: growth inhibition [1] 97% | growth inhibition [4] 99%

CNc1cc(-c2ccc3ccnc(N)c3c2)nc(N)n1
active: growth inhibition [1] 81% | growth inhibition [4] 100%
inactive: inhibition [2] 23% | inhibition [3] -2% | outcome [5] | outcome [6] | outcome [7] | outcome [8]

Cc1nc2nc(N)nc(N)c2c(C)c1Cc1ccc(C#N)cc1
inactive: growth inhibition [1] 4% | inhibition [3] 1% | outcome [5] | outcome [6] | outcome [7] | outcome [8]
active: inhibition [2] 69% | growth inhibition [4] 96%

COc1ccc2c(NN=Cc3cccc(C)n3)ccnc2c1
active: growth inhibition [1] 51% | growth inhibition [4] 96%
inactive: inhibition [2] -12% | inhibition [3] 3% | outcome [5] | outcome [6] | outcome [7] | outcome [8]

O=C(Nc1ccc(F)cc1)NC1CCN(c2ccnc3cc(Cl)ccc23)C1 (stereo not given)
active: growth inhibition [1] 67% | growth inhibition [4] 101%
inactive: inhibition [2] 17% | inhibition [3] 2% | outcome [5] | outcome [6] | outcome [7] | outcome [8]

COc1ccc(-c2cccc(NC(=O)c3ccc(Cl)cc3)c2)cc1CN(C)CCN(C)C
inactive: inhibition [2] 37% | inhibition [3] 4% | outcome [5] | outcome [6] | outcome [7] | outcome [8]
active: growth inhibition [1] 61% | growth inhibition [4] 99%

CN(C)CCCOc1cccc(NC(=O)Nc2ccc(Cl)c(Cl)c2)c1
active: growth inhibition [4] 90%
inactive: growth inhibition [1] 8% | inhibition [2] 6% | inhibition [3] -1% | outcome [5] | outcome [6] | outcome [7] | outcome [8]

Oc1ccc2[nH]c(-c3cccc(F)c3)nc2c1CN1CCC(O)(c2ccccc2)CC1
active: growth inhibition [1] 72% | growth inhibition [4] 97%
inactive: inhibition [2] 21% | inhibition [3] -1% | outcome [5] | outcome [6] | outcome [7] | outcome [8]

COCCn1c(-c2cccc(Cl)c2)nn(-c2ccc([N+](=O)[O-])cc2C#N)c1=S
active: growth inhibition [1] 100% | growth inhibition [4] 100%
inactive: inhibition [2] 7% | inhibition [3] 0% | outcome [5] | outcome [6] | outcome [7] | outcome [8]

O=C(CCc1cnc[nH]1)Nc1cccc(-c2ccc(-c3nc4ccccc4[nH]3)cc2)c1
active: growth inhibition [1] 60% | growth inhibition [4] 100%
inactive: inhibition [2] 24% | inhibition [3] 1% | outcome [5] | outcome [6] | outcome [7] | outcome [8]

COc1c(C2CCN(CCCCNC(=O)c3ccc(-c4ccc(Cl)cc4)cn3)CC2)ccc2c1CCCC2
inactive: growth inhibition [1] 14% | inhibition [3] -3% | outcome [5] | outcome [6] | outcome [7] | outcome [8]
active: inhibition [2] 100% | growth inhibition [4] 93%

COc1ccc(CC2(c3ccc(F)cc3)N=C(N)N(CCCc3ccc(F)c(F)c3)C2=O)cc1 (stereo not given)
active: growth inhibition [1] 98% | growth inhibition [4] 98%
inactive: inhibition [2] 42% | inhibition [3] 5% | outcome [5] | outcome [6] | outcome [7] | outcome [8]

O=C(/C=C/c1ccc(Cl)cc1)NCCCCCN1CCCN(C(=O)Nc2ccc(F)c(Cl)c2)CC1
active: growth inhibition [4] 94%
inactive: growth inhibition [1] 6% | inhibition [2] 29% | inhibition [3] 1% | outcome [5] | outcome [6] | outcome [7] | outcome [8]

COc1cccc(NC(=O)c2cc(Br)cc(N3CCN(c4ccncc4)CC3)c2)c1
inactive: inhibition [2] 30% | inhibition [3] 0% | outcome [5] | outcome [6] | outcome [7] | outcome [8]
active: growth inhibition [1] 79% | growth inhibition [4] 100%

Clc1cc(Cl)c2cc(CNCCCNc3ccc4ccccc4n3)[nH]c2c1
inactive: inhibition [3] 3% | outcome [5] | outcome [6] | outcome [7] | outcome [8]
active: growth inhibition [1] 54% | inhibition [2] 98% | growth inhibition [4] 99%

CCC(NC[C@@H](O)[C@H](Cc1ccccc1)NC(=O)c1cc(C2CCCC2)cc(N2CCCC2=O)c1)c1cccc(Cl)c1 (stereo not given in full)
inactive: inhibition [2] 7% | inhibition [3] -8% | outcome [5] | outcome [6] | outcome [7] | outcome [8]
active: growth inhibition [1] 97% | growth inhibition [4] 100%

CC(Sc1nc2sccc2c(=O)n1C)C(=O)Nc1ccc2c(c1)OCO2 (stereo not given)
active: growth inhibition [1] 100% | growth inhibition [4] 100%
inactive: inhibition [2] 5% | inhibition [3] 4% | outcome [5] | outcome [6] | outcome [7] | outcome [8]

COc1cccc(C(O)CNc2ccnc(Nc3cccc(-c4csc(C)n4)c3)n2)c1 (stereo not given)
active: growth inhibition [1] 73% | growth inhibition [4] 99%
inactive: inhibition [2] 38% | inhibition [3] -8% | outcome [5] | outcome [6] | outcome [7] | outcome [8]

Cc1cc(NC(=O)Nc2ccc3sccc3c2)c2ccccc2n1
inactive: inhibition [2] 41% | inhibition [3] 0% | outcome [5] | outcome [6] | outcome [7] | outcome [8]
active: growth inhibition [1] 57% | growth inhibition [4] 99%

O=C(/C=C/c1ccc(Cl)c(Cl)c1)NCCCCCN1CCCN(C(=O)Nc2ccc(Cl)c(C(F)(F)F)c2)CC1
inactive: growth inhibition [1] 16% | inhibition [2] 35% | inhibition [3] 4% | outcome [5] | outcome [6] | outcome [7] | outcome [8]
active: growth inhibition [4] 102%

O=C(N[C@H]1CCN(CCc2ccc(O[C@H]3CCNC3)c(Cl)c2)C1)c1ccc(Cl)c(Cl)c1
inactive: growth inhibition [1] -1% | inhibition [2] 26% | inhibition [3] 2% | outcome [5] | outcome [6] | outcome [7] | outcome [8]
active: growth inhibition [4] 101%

N#Cc1ccc2[nH]cc(C(=O)CCCCCN(Cc3ccccc3)Cc3ccccc3)c2c1
active: growth inhibition [1] 97% | growth inhibition [4] 93%
inactive: inhibition [2] 10% | inhibition [3] 2% | outcome [5] | outcome [6] | outcome [7] | outcome [8]

Nc1ncc(-c2ccc(Cl)c(Cl)c2)c(N)n1
inactive: growth inhibition [1] -2% | inhibition [3] -2% | outcome [5] | outcome [6] | outcome [7] | outcome [8]
active: inhibition [2] 65% | growth inhibition [4] 94%

Cc1ccc(-c2cccc3c(NC(=O)Nc4ccc5nccc(N6CCN(C)CC6)c5c4)cccc23)cn1
inactive: inhibition [2] 6% | inhibition [3] -7% | outcome [5] | outcome [6] | outcome [7] | outcome [8]
active: growth inhibition [1] 89% | growth inhibition [4] 90%

Cc1nc2nc(N)nc(N)c2c(C)c1Cc1c(Cl)cccc1Cl
inactive: growth inhibition [1] 5% | inhibition [2] 7% | inhibition [3] -1% | outcome [5] | outcome [6] | outcome [7] | outcome [8]
active: growth inhibition [4] 94%

O=C(Cc1ccc(NC(=O)c2ccc(O)c(-c3ccc(Cl)c(Cl)c3)c2)cc1)NCCN1CCOCC1
inactive: growth inhibition [1] 24% | inhibition [2] 10% | inhibition [3] 4% | outcome [5] | outcome [6] | outcome [7] | outcome [8]
active: growth inhibition [4] 94%

COc1ccc(-c2nc(NC(=O)Cc3ccc(OC)c(OC)c3)sc2C)cc1
active: growth inhibition [4] 93%
inactive: growth inhibition [1] 22% | inhibition [2] 33% | inhibition [3] -2% | outcome [5] | outcome [6] | outcome [7] | outcome [8]

O=C(Nc1ccc(C(=O)OC[C@@H]2CCCN3CCCC[C@H]23)cc1)c1ccc([N+](=O)[O-])cc1
active: growth inhibition [4] 95%
inactive: growth inhibition [1] 25% | inhibition [2] 5% | inhibition [3] 2% | outcome [5] | outcome [6] | outcome [7] | outcome [8]

CC(C)(C)c1ccc(CNC(=O)/C=C/c2ccc(-c3nc4ccc(C(C)(C)C)cc4[nH]3)cc2)cc1
active: growth inhibition [1] 66% | growth inhibition [4] 100%
inactive: inhibition [2] 35% | inhibition [3] -2% | outcome [5] | outcome [6] | outcome [7] | outcome [8]

CCN(CC)CCN1C(=O)c2oc3ccc(F)cc3c(=O)c2C1c1cccc(Cl)c1 (stereo not given)
inactive: inhibition [2] -4% | inhibition [3] -2% | outcome [5] | outcome [6] | outcome [7] | outcome [8]
active: growth inhibition [1] 93% | growth inhibition [4] 99%

Nc1nccc2ccc(-c3cccnc3)cc12
active: growth inhibition [1] 95% | growth inhibition [4] 97%
inactive: inhibition [2] 9% | inhibition [3] 2% | outcome [5] | outcome [6] | outcome [7] | outcome [8]

Reference: PubChem BioAssay
